# Hit rate of the full screen: of about 2,100 compounds, about 1,100 (52%) were called active. Another 29% or so got no clear call; they are omitted. The set was probably picked from earlier hits. The list shows a part of the results. Unmarked numbers belong to inactive results. The call rests on the fitted dose curve; in most records, active means well fitted inhibition curve with a large enough effect; inconclusive means small, poorly fitted or top-dose-only effect; inactive means no such curve, though single readings can be large or run the other way.
# Biological target: DNA dC->dU-editing enzyme APOBEC-3F (Homo sapiens) (UniProt Q8IUX4)
# Sequence (Q8IUX4 whole entry, looked up): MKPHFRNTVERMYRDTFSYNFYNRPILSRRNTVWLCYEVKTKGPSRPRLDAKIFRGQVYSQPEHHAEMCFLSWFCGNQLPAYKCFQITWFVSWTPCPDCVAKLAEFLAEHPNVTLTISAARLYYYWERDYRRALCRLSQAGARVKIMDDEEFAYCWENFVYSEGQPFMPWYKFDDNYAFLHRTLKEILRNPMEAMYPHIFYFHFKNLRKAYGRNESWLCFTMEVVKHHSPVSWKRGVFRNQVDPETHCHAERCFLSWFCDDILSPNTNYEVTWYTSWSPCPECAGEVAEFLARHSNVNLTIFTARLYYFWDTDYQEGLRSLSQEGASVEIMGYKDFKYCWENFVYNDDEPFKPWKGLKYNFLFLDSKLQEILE
# Assay: qHTS for inhibitors of Vif-A3F interactions: Cherry picks counterscreen; further: nearly all actives have a fitted effect of over 65% in size
# Settings: HeLa A3F-eYFP/Vif cells, eYFP fluorescence, 24 h; series mostly up to 46.1 µM; activity, negative = inhibitor: at the top concentration
# Text: The recent discovery and characterization of host restriction factors, which provide a potent defense to invading retroviruses, has provided new targets for antiviral drug development. APOBEC3G (A3G) and APOBEC3F (A3F) are potent cytidine deaminases that block HIV-1 replication; HIV-1 expresses the Vif protein, which counteracts A3G and A3F by binding to them and inducing their proteasomal degradation. The Vif-A3G and Vif-A3F interactions provide two potential targets for development of small molecules which can interfere with the ability of Vif to degrade A3G or A3F. […] To identify inhibitors that can interfere with Vif mediated degradation of A3G and A3F, we have developed Hela cell lines that stably express A3G or A3F tagged with eYFP at the C-terminal end (A3G-eYFP or A3F-eYFP, respectively) and Vif. In the absence of an inhibitor, Vif induces degradation of A3G-eYFP and A3F-eYFP, and the cells are not fluorescent. In the presence of an inhibitor, it is expected that Vif will be unable to degrade A3G-eYFP and/or A3F-eYFP, resulting in an increase in yellow fluorescence. In this counterscreen assay, Vif A3F was screened against the cherry picks ordered from the MLSMR. NIH Chemical Genomics Center [NCGC] NIH Molecular Libraries Probe Centers Network [MLPCN] MLPCN Grant: MH093245 Assay Submitter (PI): Vinay Pathak, National Cancer Institute
# A3F-Vif cells were harvested from T225 flask and resuspended in phenol free OPTI-MEM medium with 5% FBS. Then 5 uL of 140,000 cells/mL resuspended cells was dispensed into each well of low base Aurora COC 1,536-well plates (black walled, clear bottom) using a Multidrop Combi dispenser. After overnight culture at 37 deg C with 5% CO2, a total of 23 nL of compounds at 5 selected concentrations from the NPC or positive control (2 mM stock of MG132) in DMSO was transferred to each well of the assay plate using a pintool (Kalypsys, San Diego, CA), and the plates were further incubated at 37 deg C with 5% CO2 for 24 hours. After that, the plates were measured on Acumen Explorer (TTP Lab Tech). The fluorescence was detected by 488 nm/Ex and […].
# On the % scale 0 is the no-effect control and ±100 the full control effect; potency means the concentration at half of the fitted maximal effect.
SMILES,Potency,"activity, negative = inhibitor"
CS(=O)(=O)N(CC(=O)N1CCN(Cc2ccccc2)CC1)c1ccccc1F,–,-1.61%
N#C/C(=C\c1ccc(-c2ccc(C(=O)O)cc2)o1)c1nc2ccccc2[nH]1,2.59 µM (active),–
Cc1ccc(NC(=O)c2ccc(NCC3CCCO3)c([N+](=O)[O-])c2)cc1Cl (configuration not stated),20.6 µM (active),–
Cc1cc(N)cc(C)c1-c1c(Br)cc(N)cc1Br,12.5 µM (active),–
COc1ccc2oc(-c3ccccc3[N+](=O)[O-])cc(=O)c2c1,6.27 µM (active),–
CCN(CC)c1ccc(/C=N/NC(=S)NC)c(O)c1,–,-12.6%
Cc1cc(C)nc(-n2nc(C)cc2NC(=O)c2ccc(F)cc2F)n1,–,-4.7%
Cc1ccc2nc(C)c(C(=O)NN=C3CCCCCC3)n2c1,–,-27.5% [at 36.9 µM]
CCc1ccc2nc(N(CCCN(C)C)C(=O)c3ccc(S(=O)(=O)N(C)C4CCCCC4)cc3)sc2c1,–,9.09% [at 36.9 µM]
C/C(=N\NC(=O)c1c(Cl)c(C)nn1C)c1ccc(NC(=O)C2CCC2)cc1,1.4 µM (active),–
CCCCOc1ccc(/C=C/C2=CC(C)(C)NC(=S)N2)cc1OCC,–,4.59%
O=C(NCc1cccc(C(F)(F)F)c1)c1cccc2c1C(=O)c1ccc(N3CCC(Cc4ccccc4)CC3)cc1S2(=O)=O,18.4 µM (active),–
N#C/C(=C\c1cccnc1)c1nc2ccccc2[nH]1,14 µM (active),–
N#CC(C(=O)NCc1ccccc1)c1nc2ccccc2nc1N1CCCC1 (configuration not stated),3.66 µM (active),–
COc1ccccc1CNc1nc2ccc(C)cc2n2nnnc12,23.1 µM (active),–
C=CCN1C(=O)c2ccc(C(=O)N(CC(C)C)c3c(N)n(CCCC)c(=O)[nH]c3=O)cc2C1=O,–,-17.4% [at 36.9 µM]
O=[N+]([O-])c1ccc(C2=Nc3cc(Cl)ccc3OC2)cc1,–,-10.5%
CCOC(=O)Cc1ccc(Nc2nc3cc(-c4sccc4C)sc3c(=O)n2C)cc1,3.96 µM (active),–
CCN(Cc1ccccc1)c1ccc(/C=C/c2nccc3ccccc23)cc1,20.6 µM (active),–
Clc1ccccc1C1CC(c2ccccc2)=Nc2ccccc2N1 (configuration not stated),–,2.47%
COc1ccc(OCCCC(=O)N2CCN(S(=O)(=O)c3cccc(F)c3)CC2)cc1,–,8.38%
O=[N+]([O-])c1ccc(N2CCN(Cc3ccccc3)CC2)c2c1no[n+]2[O-],15.8 µM (active),–
CCOc1cc(C)nc(NCc2ccccc2)n1,–,-25.2% [at 36.9 µM]

SMILES,Potency,"activity, negative = inhibitor"
Cc1cccc2cc(C#N)c(SCC(=O)N3CC(=O)Nc4ccccc43)nc12,7.9 µM (active),–
Cc1ccc(C=Nc2ccccc2C(N)=O)s1,3.96 µM (active),–
COc1ccc2nccc(/C=C/c3ccc(N(C)C)cc3)c2c1,23.1 µM (active),–
O=C(N/N=C/c1cccc2ccccc12)c1cc2ccccc2o1,7.9 µM (active),–
CCc1ccc(CNC(=O)Cc2ccc(NC(=O)C3=C(C)OCCS3)cc2)cc1,1.12 µM (active),–
O=C1OC(/C(=C\Nc2cc(Cl)ccc2O)[N+](=O)[O-])c2ccccc21 (configuration not stated),–,-22.5% [at 36.9 µM]
CCOC(=O)c1ccc(NC(=O)CSc2nc(-c3cccs3)cc(C(F)(F)F)c2C#N)cc1,16.4 µM (active),–
COc1ccccc1C(=O)N1CCN(c2cccc(Cl)c2)CC1,1.25 µM (active),–
O=S(=O)(Nc1nc2ccccc2nc1N1CCN(c2ccccc2)CC1)c1ccc(F)cc1,18.4 µM (active),–
Cc1cccc(/C=C/C(=O)c2ccc([N+](=O)[O-])o2)c1,4.98 µM (active),–
COc1ccc(N/C=C/c2nc(SC)nnc2C)cc1,18.4 µM (active),–
O=c1oc2cc(O)ccc2cc1-c1nc(-c2ccc(Cl)c(Cl)c2)cs1,2.06 µM (active),–
COc1cc(/C=N/Nc2cc(C)nc(NS(=O)(=O)c3ccccc3)n2)ccc1O,–,6.94%
O=C(c1[nH]c(C(F)(F)F)nc1-c1ccccc1)N1CCN(c2cccc(C(F)(F)F)n2)CC1,2.8 µM (active),–
N#CC1=C(N)Oc2cc(N)ccc2C1c1cccc(Br)c1 (configuration not stated),1.98 µM (active),–
CCOc1ccc(-c2cc(C(=O)NCCc3ccc(OC)c(OC)c3)c3c(-c4ccc(F)cc4)[nH]nc3n2)cc1,16.4 µM (active),–
COc1ccccc1-c1noc(-c2ccc(NCc3ccco3)c([N+](=O)[O-])c2)n1,18.4 µM (active),–
Cc1ccc(CSc2nc(-c3ccc(C(C)(C)C)cc3)nc3cc(=O)[nH]n23)cc1,–,-3.11%
CCOC(=O)c1ccc(N=Nc2c(C)c(C#N)c(O)[nH]c2=O)cc1,–,-26.8%
O=C(Nc1nc2ccc(F)cc2s1)c1ccc([N+](=O)[O-])o1,15.8 µM (active),–
C=C(C)CNC(=S)NNC(=O)c1ccco1,–,-0.583% [at 36.9 µM]
Cc1cc(C)c2cc3c(N)c(C(=O)Nc4c(C)[nH]c(=O)[nH]c4=O)sc3nc2c1,18.4 µM (active),–
O=[N+]([O-])c1ccc(-c2ccc(/C=N/Nc3nc(NCc4ccccc4)nc(N4CCOCC4)n3)o2)cc1,18.4 µM (active),–

SMILES,Potency,"activity, negative = inhibitor"
Cc1ccc(C(=O)c2cc([N+](=O)[O-])ccc2N2CCOCC2)cc1C,1.77 µM (active),–
CCCCN(CCCC)c1ccc(/C=C/c2ccnc3ccccc23)cc1,23.1 µM (active),–
Nc1ccccc1C=C1Cc2ccccc2C1=O,16.4 µM (active),–
O=C1/C(=C\c2cc([N+](=O)[O-])ccc2O)SC(=S)N1Cc1ccc(Cl)cc1,9.2 µM (active),–
CC(=O)Nc1ccc(-c2ccnc3c2CC(C(=O)NCc2ccccc2)O3)cc1 (configuration not stated),1.12 µM (active),–
CC(C)(C)c1ccc(-c2csc(NC(=O)CN3C(=O)NC4(CCCCC4)C3=O)n2)cc1,–,-14.8%
CCCN1C(=O)S/C(=C\c2ccc(N3CCOCC3)o2)C1=O,3.96 µM (active),–
COCc1ccc(O)c2ncccc12,–,-0.742% [at 36.9 µM]
COc1cc2ccccc2cc1C(=O)N/N=C/c1cccs1,1.77 µM (active),–
Nc1c(C(=O)c2ccc(Cl)cc2)sc2nc3c(cc12)CCC3,18.4 µM (active),–
COc1ccc(C(=O)N/N=C/c2cc(Br)ccc2O)cc1OC,–,16.9%
CCOC(=O)c1ccc(NC(=S)Nc2cccc(C)n2)cc1,–,-17.8%
O=c1c(O)c(-c2cccs2)oc2ccccc12,2.59 µM (active),–
Cc1ccc(O)c(Nc2c3ccccc3nc3ccccc23)c1,–,-4.44%
Cc1[nH]c2ccccc2c1/C=C/C(=O)c1ccccc1,23.1 µM (active),–
Cc1ccc(CNC(=O)c2ccc3c(c2)NC(=O)C(CS(=O)(=O)Cc2cccc(C)c2)N3)cc1 (configuration not stated),18.4 µM (active),–
CC1=CC(C)(C)NC(=S)N1c1ccc2ccccc2c1,–,5.28% [at 36.9 µM]
COc1ccc(-n2nc3c(N4CCCC(C(=O)NCCc5ccccc5C)C4)nnc(C)c3c2C)cc1 (configuration not stated),25.9 µM (active),–
Nc1c(C(=O)Nc2ccc(F)cc2)sc2nc(-c3cccs3)cc(C(F)(F)F)c12,2.91 µM (active),–
COC(=O)c1cnc(Nc2cc(C)ccc2OC)c2ccccc12,–,-11%
COc1cccc(NC(=O)c2oc3ccc(S(=O)(=O)N4CCC5(CC4)OCCO5)cc3c2C)c1,13 µM (active),–
Cc1ccc2c(/C=C/c3c[nH]c4ccccc34)ccnc2c1C,8.2 µM (active),–
CCOc1cc(N(CC)CC)ccc1/C=C(/C#N)c1nc2ccccc2[nH]1,–,47.3%

SMILES,Potency,"activity, negative = inhibitor"
COc1ccc2c(c1)c1nc3ccccc3nc1n2Cc1ccc(OC)c(OC)c1,18.4 µM (active),–
COc1ccc(/C=N/NC(=O)c2ccccc2Cl)cc1CSc1nc2ccccc2s1,4.44 µM (active),–
CCn1c(/C=C/c2ccc([N+](=O)[O-])o2)nc2ccccc2c1=O,11.6 µM (active),–
O=C(NC1C/C(=N/O)c2cc3c(cc21)OCO3)C(F)(F)F (configuration not stated),–,11.8%
COc1ccc(-c2cc(NC=O)c3ncc(-c4ccc(OC)c(OC)c4)n3c2)cc1OC,4.44 µM (active),–
Cc1cc(C)c(S(=O)(=O)Oc2ccccc2[N+](=O)[O-])c(C)c1,6.27 µM (active),–
Cc1ccc(NC(=O)CSc2n[nH]c(-c3ccccn3)n2)cc1,–,-13.6%
N#Cc1c(C(F)(F)F)cc(-c2ccco2)nc1SCc1ccccn1,16.4 µM (active),–
O=C1CC(c2ccccc2F)c2cc3c(cc2N1)CCC3 (configuration not stated),2.5 µM (active),–
c1ccc2[nH]c(NN=C3CCCCCC3)nc2c1,–,-14.5%
C(=Cc1c[nH]c2ccccc12)c1ccc2ccccc2n1,18.4 µM (active),–
CCSc1nccc(-c2nn(-c3ccc(C)cc3)ccc2=O)n1,7.04 µM (active),–
Cc1ccc(CNC(=O)Cc2ccc(-n3cccc3)cc2)cc1,3.53 µM (active),–
COc1ccccc1-c1cc(NC=O)c2ncc(-c3ccc(S(C)(=O)=O)cc3)n2c1,5.59 µM (active),–
Cn1nnc2c[n+](CC(=O)c3ccc(Cl)cc3)cc(Br)c21,17.7 µM (active),–
COc1ccc(C(=O)Nc2cccc(/C=C/c3nc4ccccc4c(=O)[nH]3)c2)cc1,15.8 µM (active),–
N#Cc1c(-c2ccccc2F)cc(C2CC2)nc1SCC(=O)c1cccs1,14 µM (active),–
Cc1ccc(CNC(=O)c2cccc(Nc3nc4ccccc4n4nnnc34)c2)cc1,20.6 µM (active),–
O=C(Nc1cc(=O)[nH]c(=O)[nH]1)c1cc(Cl)ccc1Cl,8.86 µM (active),–
CCOc1cc(-c2nnc(SCC(=O)NCc3ccccc3)nc2-c2ccc(OC)c(OCC)c2)ccc1OC,2.31 µM (active),–
COC(=O)C1CCC(=O)N1C(c1ccc(OC)cc1)c1cc(OC)c(OC)c(OC)c1 (configuration not stated),0.79 µM (active),–
CCOc1ccc(Cn2c3ccc(OC)cc3c3nc4ccccc4nc32)cc1,18.4 µM (active),–
Cc1cccc(C)c1OCCNC(=O)C(=O)NCc1ccco1,2.8 µM (active),–

# Source: PubChem BioAssay AID651815 (National Center for Advancing Translational Sciences (NCATS), 2012)
